# Data published in the supplement of paper PMC8728848.
# Many of the other results were omitted from the sample, so the strongest signals are more common in it than they were.
# B1: Langerin (Homo sapiens), Q9UJ71 (protein)
# chain: STLNAQIPELKSDLEKASALNTKIRALQGSLENMSKLLKRQNDILQVVSQGWKYFKGNFYYFSLIPKTWYSAEQFCVSRNSHLTSVTSESEQEFLYKTAGGLIYWIGLTKAGMEGDWSWVDDTPFNKVQSARFWIPGEPNDAGNNEHCGNIKAPSLQAWNDAPCDITFLFICKRPYVPSEP
# Columns and labels:
# Assay in all cases: glycan array binding signal (z-score within array); higher = stronger binding
# Settings in all cases: glycan notation: IUPAC condensed, linker removed; mutation: N288D, K313I
# [1] = target: Fuc(a1-2)Gal(b1-3)GlcNAc(b1-3)[Fuc(a1-2)Gal(b1-3)GlcNAc(b1-6)]GalNAc
# In short: (§1)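 The binding signal is a Z-score computed within each array and averaged over linkers. Arrays of the same protein sequence at different concentrations or buffers were also averaged together. Data originate from 3228 arrays in the Consortium for Functional Glycomics database, kept only where the protein sequence was available.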
# [2] = target: Fuc(a1-2)Gal(b1-3)GlcNAc(b1-3)[Gal(b1-4)GlcNAc(b1-6)]Gal(b1-4)Glc
# In short: as §1
# [3] = target: Fuc(a1-2)Gal(b1-4)Fuc(a1-3)]GlcNAc(b1-2)Man(a1-3)[Fuc(a1-2)Gal(b1-4)[Fuc(a1-3)]GlcNAc(b1-2)Man(a1-6)]Man(b1-4)GlcNAc(b1-4)GlcNAc
# In short: as §1
# [4] = target: Fuc(a1-2)Gal(b1-4)GlcNAc(b1-2)Man(a1-3)[Fuc(a1-2)Gal(b1-4)GlcNAc(b1-2)Man(a1-6)]Man(b1-4)GlcNAc(b1-4)GlcNAc
# In short: as §1
# [5] = target: Fuc(a1-2)Gal6S(b1-3)GlcNAc
# In short: as §1
# [6] = target: Fuc(a1-2)[GalNAc(a1-3)]Gal(b1-3)GlcNAc(b1-6)GalNAc
# In short: as §1
# [7] = target: Fuc(a1-2)[GalNAc(a1-3)]Gal(b1-4)GlcNAc
# In short: as §1
# [8] = target: Fuc(a1-2)[GalNAc(a1-3)]Gal(b1-4)GlcNAc(b1-3)GalNAc
# In short: as §1
# [9] = target: Fuc(a1-2)[GalNAc(a1-3)]Gal(b1-4)[Fuc(a1-3)]GlcNAc(b1-3)GalNAc
# In short: as §1
# [10] = target: Fuc(a1-2)[GalNAc(a1-4)]Gal(b1-4)GlcNAc
# In short: as §1
# [11] = target: Fuc(a1-3)[Gal3S(b1-4)]GlcNAc
# In short: as §1
# [12] = target: Gal(a1-3)Gal(b1-3)GlcNAc(b1-6)GalNAc
# In short: as §1
# [13] = target: Gal(a1-3)Gal(b1-3)[Fuc(a1-4)]GlcNAc(b1-2)Man(a1-3)[Gal(a1-3)Gal(b1-3)[Fuc(a1-4)]GlcNAc(b1-2)Man(a1-6)]Man(b1-4)GlcNAc(b1-4)GlcNAc
# In short: as §1
# [14] = target: Gal(b1-3)GalNAc(a1-3)[Fuc(a1-2)]Gal(b1-4)Glc
# In short: as §1
# [15] = target: Gal(b1-3)GlcNAc(b1-3)Gal(b1-4)GlcNAc(b1-2)[Gal(b1-3)GlcNAc(b1-3)Gal(b1-4)GlcNAc(b1-6)]Man(a1-6)[Gal(b1-3)GlcNAc(b1-3)Gal(b1-4)GlcNAc(b1-2)Man(a1-3)]Man(b1-4)GlcNAc(b1-4)[Fuc(a1-6)]GlcNAc
# In short: as §1
# [16] = target: Gal(b1-3)GlcNAc(b1-3)Gal(b1-4)GlcNAc(b1-3)Gal(b1-4)GlcNAc(b1-2)[Gal(b1-3)GlcNAc(b1-3)Gal(b1-4)GlcNAc(b1-3)Gal(b1-4)GlcNAc(b1-6)]Man(a1-6)[Gal(b1-3)GlcNAc(b1-3)Gal(b1-4)GlcNAc(b1-3)Gal(b1-4)GlcNAc(b1-2)Man(a1-3)]Man(b1-4)GlcNAc(b1-4)[Fuc(a1-6)]GlcNAc
# In short: as §1
# [17] = target: Gal(b1-3)[Neu5Ac(a2-6)]GalNAc
# In short: as §1
# [18] = target: Gal(b1-4)GlcNAc(b1-2)Man(a1-3)[GlcNAc(b1-4)][Gal(b1-4)GlcNAc(b1-2)Man(a1-6)]Man(b1-4)GlcNAc(b1-4)GlcNAc
# In short: as §1
# [19] = target: Gal(b1-4)GlcNAc(b1-2)[Gal(b1-4)GlcNAc(b1-4)]Man(a1-3)[Gal(b1-4)GlcNAc(b1-2)[Gal(b1-4)GlcNAc(b1-6)]Man(a1-6)]Man(b1-4)GlcNAc(b1-4)GlcNAc
# In short: as §1
# [20] = target: Gal3S(b1-4)[Fuc(a1-3)]GlcNAc6S
# In short: as §1
# Gal3S4S(b1-4)GlcNAc = target: Gal3S4S(b1-4)GlcNAc
# In short: as §1
# Gal3S6S(b1-4)GlcNAc = target: Gal3S6S(b1-4)GlcNAc
# In short: as §1
# GalNAc(b1-3)Gal = target: GalNAc(b1-3)Gal
# In short: as §1
# [21] = target: GalNAc(b1-4)GlcNAc(b1-2)Man(a1-3)[GalNAc(b1-4)GlcNAc(b1-2)Man(a1-6)]Man(b1-4)GlcNAc(b1-4)GlcNAc
# In short: as §1
# GalNAc(b1-6)GalNAc = target: GalNAc(b1-6)GalNAc
# In short: as §1
# [22] = target: GalNAc3S(b1-4)[Fuc(a1-3)]GlcNAc
# In short: as §1
# [23] = target: GlcNAc(a1-4)Gal(b1-4)GlcNAc(b1-3)Gal(b1-4)Glc
# In short: as §1
# [24] = target: GlcNAc(a1-6)Gal(b1-4)GlcNAc
# In short: as §1
# [25] = target: GlcNAc(b1-2)Man(a1-3)[GlcNAc(b1-4)][GlcNAc(b1-2)Man(a1-6)]Man(b1-4)GlcNAc(b1-4)[Fuc(a1-6)]GlcNAc
# In short: as §1
# [26] = target: GlcNAc(b1-2)[GlcNAc(b1-4)]Man(a1-3)[GlcNAc(b1-2)Man(a1-6)]Man(b1-4)GlcNAc(b1-4)GlcNAc
# In short: as §1
binder,measurement,setting,value
B1,glycan array binding signal (z-score),[1],0.215
same,glycan array binding signal (z-score),[2],-0.246
same,glycan array binding signal (z-score),[3],-0.237
same,glycan array binding signal (z-score),[4],-0.023
same,glycan array binding signal (z-score),[5],-0.321
same,glycan array binding signal (z-score),[6],0.089
same,glycan array binding signal (z-score),[7],-0.27
same,glycan array binding signal (z-score),[8],-0.041
same,glycan array binding signal (z-score),[9],1.92
same,glycan array binding signal (z-score),[10],-0.285
same,glycan array binding signal (z-score),[11],0.041
same,glycan array binding signal (z-score),[12],10.4
same,glycan array binding signal (z-score),[13],-0.042
same,glycan array binding signal (z-score),[14],-0.171
same,glycan array binding signal (z-score),[15],5.7
same,glycan array binding signal (z-score),[16],7.74
same,glycan array binding signal (z-score),[17],-0.085
same,glycan array binding signal (z-score),[18],-0.237
same,glycan array binding signal (z-score),[19],-0.351
same,glycan array binding signal (z-score),[20],-0.1
same,glycan array binding signal (z-score),Gal3S4S(b1-4)GlcNAc,-0.333
same,glycan array binding signal (z-score),Gal3S6S(b1-4)GlcNAc,-0.209
same,glycan array binding signal (z-score),GalNAc(b1-3)Gal,-0.289
same,glycan array binding signal (z-score),[21],-0.176
same,glycan array binding signal (z-score),GalNAc(b1-6)GalNAc,-0.255
same,glycan array binding signal (z-score),[22],0.095
same,glycan array binding signal (z-score),[23],-0.192
same,glycan array binding signal (z-score),[24],-0.229
same,glycan array binding signal (z-score),[25],1.18
same,glycan array binding signal (z-score),[26],0.028
